Laboratory results from PubChem BioAssay AID504444 (National Center for Advancing Translational Sciences (NCATS), 2011).
The campaign covered roughly 360,000 compounds. About 7,500 (2.1%) were called active. Where a call stands in place of a potency, no number is given. Another 20% or so got no clear call; they are omitted. For the sample, actives were picked, then their nearest neighbours and some compounds at random. A number with no mark means an inactive call. Calls come from the whole dose curve; as a rule, active = well fitted inhibition curve with a large enough effect; inconclusive = small, poorly fitted or top-dose-only effect, or effect the other way; inactive = flat fitted curve, though single readings scatter.

assay: Nrf2 qHTS screen for inhibitors; details: A549 ARE-Fluc reporter, luciferase luminescence, 18-24 h; series mostly up to 46 µM; note: nearly all actives have a fitted effect of over 60% in size
Excerpt: NIH Molecular Libraries Probe Production Network [MLPCN]
NIH Chemical Genomics Center [NCGC]
Assay Provider: Shyam Biswal, Johns Hopkins University
Nrf2 is a transcription factor that maintains cellular redox homoestasis and protects cells from xenobiotics. Nrf2 binds to the antioxidant response element (ARE) to induce gene expression of a broad spectrum of genes that encode for antioxidants. […] Finding a small molecule that act as an inhibitor of Nrf2 function would represent a novel therapeutic target that could lead to improvement in survival of patients undergoing chemo- and/or radio- therapy.
This is the Nrf2 activity measured in the luminescent read.
1. Shibata, T., et al., Genetic Alteration of Keap1 Confers Constitutive Nrf2 Activation and Resistance to Chemotherapy in Gallbladder Cancer. Gastroenterology, 2008.
2. Sjoblom, T., et al., The consensus coding sequences of human breast and colorectal cancers. Science, 2006. 314(5797): p. 268-74.
NCGC Assay Protocol Summary:
A concentration-response assay was performed with A549 ARE_Fluc cells which are suspended in 5% FBS OPTI-MEM. Five uL were dispensed into 1536-well white TC-treated plate using the Kalypsys dispenser to achieve a density of 5000 cells/well in all columns except column 1. The plate is incubated at 37deg C at 5% CO2 for 2 hours before 23 nL of compounds are added with the Kalypsys pin tool equipped with a 1,536-pin array containing 10-nL slotted pins (FP1S10, 0.457-mm diameter, 50.8 mm long; V&P Scientific). The control compounds Budesonide and Staurosporine are both added at a concentration of 2mM and Budesonide is also added as a 1:10 titration, starting at 200uM, to achieve dose-response. After an 18-24 hour incubation at 37deg C at 5% CO2, 5ul of medium is added to column 1. Afterwards 1ul of 5x of CellTiter-Fluor (Promega) is added to every well. The plate is then incubated at 37deg C at 5% CO2 for 30 minutes before they are read on the ViewLux (Perkin Elmer) for a fluorescent read Ex=405(10)/Em=525(10) for a 3 second exposure, 2x binning, and high gain. Then 3 uL of 3x BugLite is dispensed into all wells and the plate is incubated at ambient room temperature for 15 minutes. Afterwards another ViewLux read is performed using the clear filter to get a luminescent read with the settings of 40 second exposure, 2x binning, and high gain. Cytotoxicity is assessed through the first fluorescent read and then biochemical activity against Nrf2 is measured in the luminescent read.
Potency is the fitted concentration of half-maximal effect.

| Structure (SMILES) | Potency | activity change, negative = inhibition |
| --- | --- | --- |
| O=C(N/N=C/c1ccc(OC(=O)c2ccccc2Cl)cc1)c1ccc(O)cc1 | inactive | – |
| Cc1c(C(=O)N2CCCC2)oc2c1-c1nn(CC(=O)NCc3ccc(OC(C)C)cc3)cc1CC2 | 20.6 µM (active) | – |
| CCN(CC)C(=O)c1sc(NC(=O)c2ccco2)c(C#N)c1C | inactive | – |
| COCCOC(=O)C1=C(C)NC(=O)NC1c1ccc(Cl)cc1 (configuration not stated) | inactive | – |
| O=C(CSc1nc2ccccc2[nH]1)Nc1nc(-c2ccccc2)c(-c2ccccc2)o1 | inactive | – |
| COc1ccccc1CNC(=O)CCn1c(=O)sc2ccccc21 | inactive | – |
| O=C(NCc1ccccc1)c1cccc(NC(=O)N2CCSc3ncccc32)c1 | inactive | – |
| CC(C)(C)S(=O)(=O)N1Cc2cc(CO)cc(CCO)c2[C@H]1CCO | inactive | – |
| O=C1OC(Oc2ccc(Br)cc2)(c2ccccc2)c2ccccc21 (configuration not stated) | inactive | – |
| COc1ccc(NS(=O)(=O)c2ccc3oc(SCC(N)=O)nc3c2)cc1 | 23.1 µM (active) | – |
| CC1C(C)N(C(=O)CCl)c2ccccc2N1C(=O)CCl (configuration not stated) | 18.4 µM (active) | – |
| Cc1ccc(SCC(=O)Nc2ccc3oc(-c4ccccc4C)nc3c2)cc1 | inactive | – |
| O=C(N/N=C/c1ccoc1)c1ccc(Cl)cc1Cl | inactive | – |
| Cc1ccc(Cl)cc1NC(=O)CCC(=O)N1CC(C)Sc2ccccc21 (configuration not stated) | inactive | – |
| COc1ccccc1CNS(=O)(=O)c1cc(Br)cc2c1N(C(C)=O)C(C)C2 (configuration not stated) | – | 1.68% [at 9.27 µM] |
| CCN(CC)CCCC(C)n1c2nc(=O)[nH]c(=O)c-2nc2cc(Cl)ccc21 (configuration not stated) | 20.6 µM (active) | – |
| COc1ccc(OC)c(NC(=O)CSc2nc3ccccc3nc2N2CCCCC2)c1 | inactive | – |
| CCOc1cc(N2CCOCC2)c(OCC)cc1NC(=O)COc1cccc(Cl)c1 | inactive | – |
| CC1CCc2sc(C(=O)NCC(c3ccco3)N3CCCCC3)cc2C1 (configuration not stated) | inactive | – |
| O=C(Nc1cccc(S(=O)(=O)N2CCCC2)c1)c1cncc(Br)c1 | inactive | – |
| CCCS(=O)(=O)N1CCC(n2c(C(F)(F)F)nc3cccnc32)CC1 | inactive | – |
| Cc1ccc2nc(/C(C#N)=C/c3ccccc3F)[nH]c2c1 | inactive | – |
| COc1cc(OC)c(C(=O)OCC(=O)N2CC(=O)Nc3ccccc32)cc1OC | inactive | – |
| CCCOC(=O)c1[nH]c2c(c1C)C(=O)CC(c1cc(OC)c(OC)c(OC)c1)C2 (configuration not stated) | 16.4 µM (active) | – |

| Structure (SMILES) | Potency | activity change, negative = inhibition |
| --- | --- | --- |
| CCOC(=O)C1CCCN(C(=O)c2ccc3c(c2)sc2nc(-c4ccc(CC)cc4)cn23)C1 (configuration not stated) | inactive | – |
| O=c1c([N+](=O)[O-])cccn1Cc1ccc(F)cc1Cl | 25.9 µM (active) | – |
| O=[N+]([O-])c1ccccc1/C=C/CN1CCC(O)CC1 | inactive | – |
| CCn1c2ccccc2c2cc(NC(=O)COC(=O)c3cc(S(=O)(=O)N4CCCCC4)ccc3Cl)ccc21 | inactive | – |
| Cc1ccc(C(=O)CSc2nc(-c3ccccc3)nc3c2CCCC3)c(C)c1 | inactive | – |
| Cc1ccc(Nc2c(-c3ccc(Cl)cc3)nc3sccn23)c(C)c1 | inactive | – |
| O=C1C=C(c2cccc(Cl)c2)C[C@@H](c2ccc(F)cc2)C1 | inactive | – |
| CCOC(=O)C1CCCN(C(=O)C2CCN(S(=O)(=O)c3ccc(Cl)c(C(F)(F)F)c3)CC2)C1 (configuration not stated) | inactive | – |
| CCc1ccc(CN(C)Cc2nc(Cc3ccccc3)no2)nc1 | inactive | – |
| CC(C)Cc1cc(C(=O)Nc2cc(Br)ccc2O)no1 | inactive | – |
| Cc1ccc(C)c(N2CCN(C(=O)C3CCC(CNS(=O)(=O)c4cccs4)CC3)CC2)c1 (configuration not stated) | 18.4 µM (active) | – |
| COc1cccc(Cn2c(SCc3ccc(C(=O)N4CCC(C)CC4)cc3)nc3ccncc32)c1 | 20.6 µM (active) | – |
| CC1CC(C)CN(S(=O)(=O)c2ccc(C(=O)NN3CCOCC3)cc2)C1 (configuration not stated) | inactive | – |
| CCOC(=O)/C(=N\Nc1ccccc1[N+](=O)[O-])c1csc(Nc2ccccc2)n1 | 20.6 µM (active) | – |
| COc1ccc(N(C)S(=O)(=O)c2cccc3nsnc23)cc1 | inactive | – |
| O=C(NCc1cccnc1)C(=O)NCC(c1cccnc1)N1CCN(c2ccccc2)CC1 (configuration not stated) | inactive | – |
| Cc1ccc(C(=O)Nc2cc3c(cc2N2CCCC2)n(C)c(=O)c(=O)n3C)cc1 | inactive | – |
| CN1CCN(S(=O)(=O)c2cccc(C(=O)O)c2)CC1 | inactive | – |
| N/C(=N\S(=O)(=O)c1cc(C(F)(F)F)cc(C(F)(F)F)c1)c1cccs1 | 20.6 µM (active) | – |
| CCc1ccc(NC(=O)CCCc2nnc3n(CCCOC)c(=O)c4sccc4n23)cc1 | inactive | – |
| O=C(CN1CCN(c2ccccn2)CC1)Nc1ccc(Br)cc1 | inactive | – |
| Cc1ccc(C)c(S(=O)(=O)N(C)c2ccc(OC(=O)C3CCN(C(=O)c4ccc(F)cc4)CC3)cc2)c1 | inactive | – |
| Cc1ccc(Cn2cc(CCC(=O)NCc3ccc(OC(C)C)cc3)c3ccccc32)cc1 | inactive | – |
